Experimental data taken from the supplement of paper PMC7595190.

Key:
Test in all cases: CellTox Green cytotoxicity fluorescence relative to DMSO vehicle (fold of vehicle RFU); higher = more cell death (loss of membrane integrity), active = 2 or more
[1] = tested on: CMK
How it was run: (§1)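 Cytotoxicity values reflect loss of membrane integrity and are fluorescence expressed as fold of the DMSO vehicle. MV4-11, CMK and Kasumi-1 cells were seeded at 4.0 × 10^4 cells per well with CellTox Green reagent and treated with single Selleckchem apoptosis library compounds at final 0.01, 0.1 and 1 µM, with 0.1% DMSO as vehicle. Plates were held at 37 °C, 5% CO2 and read at 24, 48 and 72 h.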

[2] = tested on: Kasumi-1
How it was run: as §1

[3] = tested on: MV4-11
How it was run: as §1

Measured: CellTox Green cytotoxicity fluorescence

CC[C@@]1(O)C(=O)OCc2c1cc1n(c2=O)Cc2cc3cc(O)ccc3nc2-1 [(S)-10-Hydroxycamptothecin]
active: [1]; 0.1 µM, 48 h 2.2 | [1]; 0.1 µM, 72 h 2.02 | [3]; 1 µM, 48 h 2.3 | [3]; 1 µM, 72 h 2.45
inactive: [1]; 0.01 µM, 24 h 0.964 | [1]; 0.01 µM, 48 h 1.06 | [1]; 0.01 µM, 72 h 1.19 | [1]; 0.1 µM, 24 h 1.56 | [1]; 1 µM, 24 h 0.988 | [1]; 1 µM, 48 h 1.01 | [1]; 1 µM, 72 h 0.878 | [2]; 0.01 µM, 24 h 0.962 | [2]; 0.01 µM, 48 h 0.972 | [2]; 0.01 µM, 72 h 0.997 | [2]; 0.1 µM, 24 h 0.972 | [2]; 0.1 µM, 48 h 1.07 | [2]; 0.1 µM, 72 h 1.27 | [2]; 1 µM, 24 h 0.98 | [2]; 1 µM, 48 h 1.23 | [2]; 1 µM, 72 h 1.59 | [3]; 0.01 µM, 24 h 1.01 | [3]; 0.01 µM, 48 h 1.35 | [3]; 0.01 µM, 72 h 1.89 | [3]; 0.1 µM, 24 h 1.09 | [3]; 0.1 µM, 48 h 1.65 | [3]; 0.1 µM, 72 h 1.93 | [3]; 1 µM, 24 h 1.27

Cn1cc(-c2ccc3c(c2)CCN3C(=O)Cc2cccc(C(F)(F)F)c2)c2c(N)ncnc21
inactive: [1]; 0.01 µM, 24 h 0.971 | [1]; 0.01 µM, 48 h 0.966 | [1]; 0.01 µM, 72 h 0.935 | [1]; 0.1 µM, 24 h 0.981 | [1]; 0.1 µM, 48 h 0.987 | [1]; 0.1 µM, 72 h 0.978 | [1]; 1 µM, 24 h 0.972 | [1]; 1 µM, 48 h 1.01 | [1]; 1 µM, 72 h 0.913 | [2]; 0.01 µM, 24 h 1.07 | [2]; 0.01 µM, 48 h 1.03 | [2]; 0.01 µM, 72 h 1.02 | [2]; 0.1 µM, 24 h 1.01 | [2]; 0.1 µM, 48 h 1.05 | [2]; 0.1 µM, 72 h 1.07 | [2]; 1 µM, 24 h 0.955 | [2]; 1 µM, 48 h 1.02 | [2]; 1 µM, 72 h 1.08 | [3]; 0.01 µM, 24 h 0.987 | [3]; 0.01 µM, 48 h 0.984 | [3]; 0.01 µM, 72 h 0.979 | [3]; 0.1 µM, 24 h 0.986 | [3]; 0.1 µM, 48 h 0.981 | [3]; 0.1 µM, 72 h 0.977 | [3]; 1 µM, 24 h 1.05 | [3]; 1 µM, 48 h 1.34 | [3]; 1 µM, 72 h 1.77

CC(C)c1cc2c(N3CCN(C4=NCC(C)(C)S4)CC3)ncnc2s1 [MI-3 (Menin-MLL Inhibitor)]
inactive: [1]; 0.01 µM, 24 h 0.943 | [1]; 0.01 µM, 48 h 0.954 | [1]; 0.01 µM, 72 h 0.984 | [1]; 0.1 µM, 24 h 0.923 | [1]; 0.1 µM, 48 h 0.941 | [1]; 0.1 µM, 72 h 0.923 | [2]; 0.01 µM, 24 h 0.955 | [2]; 0.01 µM, 48 h 0.967 | [2]; 0.01 µM, 72 h 0.974 | [2]; 0.1 µM, 24 h 0.987 | [2]; 0.1 µM, 48 h 1.01 | [2]; 0.1 µM, 72 h 0.966 | [3]; 0.01 µM, 24 h 0.931 | [3]; 0.01 µM, 48 h 0.933 | [3]; 0.01 µM, 72 h 0.927 | [3]; 0.1 µM, 24 h 0.883 | [3]; 0.1 µM, 48 h 0.889 | [3]; 0.1 µM, 72 h 0.876 | [3]; 1 µM, 24 h 0.961 | [3]; 1 µM, 48 h 0.951 | [3]; 1 µM, 72 h 0.95

FC(F)(F)c1ccc(CNc2ccc(Cc3c[nH]c4ncc(Cl)cc34)cn2)cn1 [Pexidartinib]
inactive: [1]; 0.01 µM, 24 h 1.01 | [1]; 0.01 µM, 48 h 1 | [1]; 0.01 µM, 72 h 0.979 | [1]; 0.1 µM, 24 h 0.99 | [1]; 0.1 µM, 48 h 1 | [1]; 0.1 µM, 72 h 0.967 | [1]; 1 µM, 24 h 0.964 | [1]; 1 µM, 48 h 0.989 | [1]; 1 µM, 72 h 0.967 | [2]; 0.01 µM, 24 h 0.99 | [2]; 0.01 µM, 48 h 0.998 | [2]; 0.01 µM, 72 h 0.956 | [2]; 0.1 µM, 24 h 1 | [2]; 0.1 µM, 48 h 1 | [2]; 0.1 µM, 72 h 1.03 | [2]; 1 µM, 24 h 1.04 | [2]; 1 µM, 48 h 1.12 | [2]; 1 µM, 72 h 1.2 | [3]; 0.01 µM, 24 h 1.01 | [3]; 0.01 µM, 48 h 1 | [3]; 0.01 µM, 72 h 1.01 | [3]; 0.1 µM, 24 h 1.07 | [3]; 0.1 µM, 48 h 1.17 | [3]; 0.1 µM, 72 h 1.21 | [3]; 1 µM, 24 h 1.09 | [3]; 1 µM, 48 h 1.41 | [3]; 1 µM, 72 h 1.74

Nc1cccc2c1C(=O)N(C1CCC(=O)NC1=O)C2=O (stereo unspecified) [Pomalidomide]
inactive: [1]; 0.01 µM, 24 h 1 | [1]; 0.01 µM, 48 h 0.988 | [1]; 0.01 µM, 72 h 0.953 | [1]; 0.1 µM, 24 h 1.01 | [1]; 0.1 µM, 48 h 1.01 | [1]; 0.1 µM, 72 h 0.952 | [1]; 1 µM, 24 h 1.03 | [1]; 1 µM, 48 h 1.04 | [1]; 1 µM, 72 h 0.984 | [2]; 0.01 µM, 24 h 0.992 | [2]; 0.01 µM, 48 h 0.996 | [2]; 0.01 µM, 72 h 0.983 | [2]; 0.1 µM, 24 h 1.01 | [2]; 0.1 µM, 48 h 0.998 | [2]; 0.1 µM, 72 h 0.985 | [2]; 1 µM, 24 h 1.01 | [2]; 1 µM, 48 h 1.02 | [2]; 1 µM, 72 h 1 | [3]; 0.01 µM, 24 h 0.981 | [3]; 0.01 µM, 48 h 0.995 | [3]; 0.01 µM, 72 h 0.992 | [3]; 0.1 µM, 24 h 1.04 | [3]; 0.1 µM, 48 h 1.01 | [3]; 0.1 µM, 72 h 0.983 | [3]; 1 µM, 24 h 1.01 | [3]; 1 µM, 48 h 0.968 | [3]; 1 µM, 72 h 0.96

CC1(C)CC[C@]2(NC(=O)C(C)(F)F)CC[C@]3(C)[C@H](C(=O)C=C4[C@@]5(C)C=C(C#N)C(=O)C(C)(C)[C@@H]5CC[C@]43C)[C@@H]2C1 [Omaveloxolone]
inactive: [1]; 0.01 µM, 24 h 0.972 | [1]; 0.01 µM, 48 h 0.97 | [1]; 0.01 µM, 72 h 1 | [1]; 0.1 µM, 24 h 0.98 | [1]; 0.1 µM, 48 h 0.952 | [1]; 0.1 µM, 72 h 0.762 | [1]; 1 µM, 72 h 1.56 | [2]; 0.01 µM, 24 h 0.94 | [2]; 0.01 µM, 48 h 0.95 | [2]; 0.01 µM, 72 h 0.898 | [2]; 0.1 µM, 24 h 0.971 | [2]; 0.1 µM, 48 h 1 | [2]; 0.1 µM, 72 h 0.946 | [2]; 1 µM, 24 h 1.11 | [2]; 1 µM, 48 h 1.34 | [2]; 1 µM, 72 h 1.34 | [3]; 0.01 µM, 24 h 0.94 | [3]; 0.01 µM, 48 h 0.94 | [3]; 0.01 µM, 72 h 0.966 | [3]; 0.1 µM, 24 h 0.943 | [3]; 0.1 µM, 48 h 0.997 | [3]; 0.1 µM, 72 h 1.1 | [3]; 1 µM, 24 h 1.23
active: [1]; 1 µM, 24 h 2.13 | [1]; 1 µM, 48 h 2.33 | [3]; 1 µM, 48 h 2.12 | [3]; 1 µM, 72 h 2.24
